Screening results deposited in PubChem BioAssay by Sanford-Burnham Center for Chemical Genomics.
Artemis endo inh – blocks endonuclease activity of human Artemis. recombinant Artemis, quenched FAM hairpin cleavage fluorescence. inhibition, % at 10 µM. Q96SD1. hit rate 0.78% among 30,000;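 active means at 10 µM dose, at least 30% inhibition, measured as corrected fluorescence normalized to stimulator and neutral control wells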
Target sequence (Q96SD1 whole entry, looked up): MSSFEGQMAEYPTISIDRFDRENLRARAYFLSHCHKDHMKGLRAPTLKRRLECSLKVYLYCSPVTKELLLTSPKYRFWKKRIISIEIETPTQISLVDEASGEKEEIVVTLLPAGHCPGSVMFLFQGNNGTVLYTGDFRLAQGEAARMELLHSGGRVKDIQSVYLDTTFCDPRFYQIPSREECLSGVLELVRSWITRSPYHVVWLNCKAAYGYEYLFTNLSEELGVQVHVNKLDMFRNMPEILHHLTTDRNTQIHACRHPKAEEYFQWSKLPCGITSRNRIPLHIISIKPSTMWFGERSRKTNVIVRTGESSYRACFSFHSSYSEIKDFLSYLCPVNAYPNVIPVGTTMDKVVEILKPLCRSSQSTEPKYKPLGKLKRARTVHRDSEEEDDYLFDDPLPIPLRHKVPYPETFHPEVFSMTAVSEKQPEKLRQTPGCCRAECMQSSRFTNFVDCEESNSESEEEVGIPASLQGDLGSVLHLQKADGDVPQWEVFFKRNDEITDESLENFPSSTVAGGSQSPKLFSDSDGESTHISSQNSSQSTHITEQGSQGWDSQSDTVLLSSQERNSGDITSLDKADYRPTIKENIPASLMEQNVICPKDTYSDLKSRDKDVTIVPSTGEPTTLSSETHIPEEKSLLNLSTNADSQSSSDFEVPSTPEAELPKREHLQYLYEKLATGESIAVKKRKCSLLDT
Starred values were filed as active, the others as inactive. The entries come from a sample that favours hits as a whole.

SMILES	Artemis endo inh
COc1ccc(NC(C)=O)cc1NC(C)C(=O)Nc1cccc2ccccc12 (stereo unspecified)	3
O=C(c1ccc2ccccc2n1)N1CCN(c2ccccc2O)CC1	5
O=C(O)CCCN=CC1=C(O)C(C(=O)c2ccccc2)CCC1=O (stereo unspecified)	3
CCC(=O)Nc1ccc(C(=O)Nc2ccc3c(c2)OCO3)cc1	36*
CCOc1ccc(/C=N/NC(=O)COc2ccccc2-c2ccccc2)cc1	17
COc1ccc(S(=O)(=O)NCC2CCC(C(=O)N3CCC4(CC3)OCCO4)CC2)cc1 (stereo unspecified)	-8
O=C(O)CCN1C(=O)/C(=C/c2ccc(-c3nc4ccccc4s3)o2)SC1=S	18
CCC1CCCCN1S(=O)(=O)c1ccc(C(=O)Nc2nnc(-c3ccccc3Cl)o2)cc1 (stereo unspecified)	36*
COc1cccc(N=Nc2c(N)[nH]n3c(=O)cc(-c4ccccc4)nc23)c1	36*
CCN(CCNC(=O)CN1CCN(Cc2ccc(Cl)cc2)C1=O)c1ccccc1	0
COC(=O)c1ccc(OCC(O)CN(CC(C)C)CC(C)C)cc1 (stereo unspecified)	2
OC1CCN(c2c3c(nc4cc(-c5ccc(Cl)cc5)nn24)CCC3)CC1	4
Cn1nc(C(=O)Nc2cccc(C(F)(F)F)c2)ccc1=O	3
c1ccc2c(N3CCCC3)nc(-c3ccncc3)nc2c1	3
Cc1sc(NC(=O)C2CCCCC2C(=O)O)c(C(N)=O)c1-c1ccc(C(C)C)cc1 (stereo unspecified)	27
O=S1(=O)C=C(SCc2cccc(Cl)c2)Nc2ccccc21	0
C=CCSC1=N/C(=C\C=C\c2ccco2)C(=O)S1	15
CN(C)CCCOc1nc2c(c(=O)n(C)c(=O)n2C)n1C	9
O=C(N/N=C/c1ccc(-c2ccc(S(=O)(=O)Nc3ncccn3)cc2)o1)c1cc2ccccc2cc1O	33*
O=C(N/N=C/C1C(c2ccccc2)C1(Cl)Cl)c1cccc(Br)c1 (stereo unspecified)	10
CCOC(=O)C1=C(O)CSC1=Nc1ccccc1	-2
CCOc1ccccc1N1CN(CC)CNC1=S	55*
Cc1[nH]n2c(=O)cc(-c3ccc([N+](=O)[O-])cc3)nc2c1-c1ccccc1	32*
Cc1ccc(Nc2cc(C)nn2-c2nc(C)cc(=O)[nH]2)cc1	35*
CCCN(CC1CC1)c1nc(N)c2c(N)nc(OC)cc2c1C#N	49*
SMILES	Artemis endo inh
Nc1ccc(-c2ccc(N)cc2C(F)(F)F)c(C(F)(F)F)c1	1
CCOC(=O)N1CCN(c2cc(NCCC(=O)O)c3c4c(onc24)-c2ccccc2C3=O)CC1	33*
COc1cccc(C2(CSc3nnc(-c4cc(OC)c(OC)c(OC)c4)o3)OCCO2)c1	-3
CCOC(=O)C1=C(N)n2c(s/c(=C\c3cccs3)c2=O)=C(C(=O)OCC)C1c1cccs1 (stereo unspecified)	5
CCCCNc1nc2ccccc2[nH]1	1
Cc1cccc(C(=O)N2CCN(c3ccc([N+](=O)[O-])c(N4CCOCC4)c3)CC2)c1	2
CC(C)(C)NC(=O)c1ccc(Sc2ccccc2)c([N+](=O)[O-])c1	6
COc1ccc(-c2nn(-c3ccccc3)cc2C(=O)Nc2nccs2)cc1	47*
O=C(NCc1ccccn1)C1C2C=CC(C2)C1C(=O)Nc1ccc(F)cc1 (stereo unspecified)	-1
COc1cccc(-c2cc(C(F)(F)F)n3nc(N)nc3n2)c1	-3
N/N=c1\sc2ccccc2n1-c1ccccc1	-3
CSc1nc(N(CCO)CCO)c2sc3nc(-c4ccco4)c4c(c3c2n1)CCC4	46*
COc1ccc(OC)c(NC(=O)Cc2coc3ccc4ccccc4c23)c1	6
Cc1ccc(-c2cc(C(=O)NCc3ccco3)c3ccccc3n2)s1	3
CCOc1ccc(/C(O)=C2/C(=O)C(=O)N(c3nc(C)c(C)s3)C2c2ccco2)cc1 (stereo unspecified)	43*
CCOC(=O)c1c(C)[nH]c(C)c1C(=O)COC(=O)c1ccc(Cl)c(S(N)(=O)=O)c1	-4
COc1ccc(-c2nc3ccccc3c(C(=O)Nc3ccc(S(=O)(=O)Nc4cc(C)on4)cc3)c2C)cc1	13
CCCCCCOc1ccc(/C(N)=N/O)cc1	-7
CN(CCC(=O)Nc1ccc(Br)cc1)Cc1ccccc1	0
C=CCc1ccc(OCCOCCNCCCC)c(OC)c1	-5
CCOc1nc(NCc2ccco2)nc(Nc2ccc(OC)cc2)n1	5
Cc1ccc2cc(CCNC(=O)c3ccc(Br)o3)c(=O)[nH]c2c1	4
Cc1ccc(N=Cc2c(O)n(-c3cc(Cl)ccc3N3CCOCC3)c(=O)c3ccccc23)cc1C	6
CC1(C)Oc2ccc(NC(=O)c3ccco3)cc2O1	9
COc1ccccc1Nc1nc(C)cc(C)c1C(N)=O	-1
SMILES	Artemis endo inh
Cc1ccc(Nc2nc(N)nc(CN3CCCCCC3)n2)cc1	40*
O=c1[nH]c2ccccc2n2c(-c3ccncc3)nnc12	-8
O=C1CC(N2CCN(S(=O)(=O)c3cccc(C(F)(F)F)c3)CC2)C(=O)N1Cc1ccccc1 (stereo unspecified)	6
O=c1c(-c2ccnn2-c2cccc(Cl)c2)cnc2n1CCS2	-2
CCOC(=O)Cc1cc(=O)n2[nH]c(C)c(-c3ccc(OC)cc3)c2n1	5
CCOc1cc(C2C(C(=O)c3ccc(C)o3)=C(O)C(=O)N2CCc2ccccc2)ccc1O (stereo unspecified)	32*
O=C(CC1CC2CCC1C2)OCC(=O)c1c[nH]c2ccccc12 (stereo unspecified)	-3
Cc1cc(C(=O)N/N=C/c2cc(Br)ccc2OC(=O)c2ccccc2)n[nH]1	10
COc1ccc(CNC(=O)C(c2ccco2)N(C(=O)c2csnn2)c2cccc(C)c2C)cc1 (stereo unspecified)	-1
COc1cc2oc3ccccc3c2cc1N(CC(=O)N1CCCCC1)S(=O)(=O)c1ccc(C)cc1	17
O=C1/C(=C\c2ccco2)SC(=S)N1Cc1ccccc1	16
Cc1cccc(C)c1NC(=O)/C(=C/c1ccco1)c1ccccc1	0
Clc1ccc(-c2cn3cccnc3n2)cc1	-4
COc1ccc(OC)c(NC(=O)C2COc3ccccc3O2)c1 (stereo unspecified)	-1
Cc1cc(/C=N/n2cnnc2)c(C)n1-c1ccc(OCc2ccc(Cl)cc2)cc1	33*
Cc1ccc(C(=O)Nc2nc3nc(-c4ccccc4)cc(=O)n3[nH]2)cc1	3
Cc1nc(NCCc2ccccc2F)c(C#N)c(C)c1[N+](=O)[O-]	3
Cc1ccc2cc(C(=O)O)c(C)nc2c1	0
CCCCCCn1c(N2CCN(c3cccc(Cl)c3)CC2)nc2c1c(=O)[nH]c(=O)n2C	35*
CCn1c(SCC(=O)c2ccc(F)cc2)nnc1-c1ccoc1C	6
O=C(NCc1ccco1)Nc1ccc2nsnc2c1	9
CC1Cc2ccccc2N1C(=O)CSc1nnc(Cc2ccccc2)n1CCc1ccccc1 (stereo unspecified)	14
O=C(c1ccccc1Oc1ccccc1)N1CCN(c2ccccc2F)CC1	7
CCCCCCCCCCNC(=O)C(=O)Nc1ccccn1	5
Cc1noc(C)c1COc1ccc(C(=O)OCC(=O)NC2CCCCC2C)cc1 (stereo unspecified)	2
Cc1nn(-c2ccc(F)cc2)c2sc(C(=O)N3CCCCCC3)cc12	6
C=CCNC(=S)NNC(=O)C(CCCC)CC(C)(C)O (stereo unspecified)	-6
Cc1ccc(C(=O)N/C(=C\c2cccs2)C(=O)NCCCn2ccnc2)cc1C	2
COCc1cc(=O)n2[nH]c(-c3ccsc3-n3c(C)ccc3C)cc2n1	24
O=C(c1ccccc1-c1nc2ccccc2[nH]1)N1CCCCC1	0
